# Screening results as filed in PubChem.
# WT yeast gro inh = growth inhibition of WT strain, primary screen, mitochondrial fusion inhibitor project, WT and mutant strains, chemical genetic. inhibition, % at 10 µM. hit rate 2.1% among 190,000. mitochondrial fusion phenotypic screen; in the data active = inhibition above about 58%; tested in S. cerevisiae
# ROMK primary = ROMK potassium channel modulators, primary screen, cell-based, thallium flux, MLSMR library; ATP-sensitive inward rectifier potassium channel 1 (Homo sapiens), P48048; Tet-inducible ROMK, thallium flux fluorescence; actives lie on both sides; B-score at 10 µM; hit rate 2% among 130,000; AID 1918, 2009;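 active = signal ratio slope over the read window, or its plate-corrected B-score, at least 3 SD from the plate mean, either direction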;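 also: B-score of the F/F0 ratio slope over 7 to 12 s after thallium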
# Target sequence (P48048 whole entry, looked up): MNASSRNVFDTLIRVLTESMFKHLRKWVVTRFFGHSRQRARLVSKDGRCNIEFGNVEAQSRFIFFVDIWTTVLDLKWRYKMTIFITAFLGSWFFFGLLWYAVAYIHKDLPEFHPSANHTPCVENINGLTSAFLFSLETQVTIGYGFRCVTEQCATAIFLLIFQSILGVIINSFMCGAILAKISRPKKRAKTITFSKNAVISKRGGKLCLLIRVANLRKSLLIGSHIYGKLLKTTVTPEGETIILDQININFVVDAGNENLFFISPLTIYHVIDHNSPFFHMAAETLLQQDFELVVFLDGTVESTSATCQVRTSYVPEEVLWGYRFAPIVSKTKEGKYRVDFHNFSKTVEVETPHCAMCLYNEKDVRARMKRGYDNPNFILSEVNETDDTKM
# Arbovirus inh = antivirals against arbovirus infection, primary screen, cell-based, full library, 10K replicate subset | arbovirus infection cell-based antiviral screen | inhibition, % at 10 µM | hit rate 0.37% among 200,000; in the data active = inhibition above about 30%
# PERK inhibitor = block of dimerizer-induced PERK translation repression, primary screen, PERK inhibitor project, CHO PERK-DD cells, SEAP luminescence, HTS; hit rate 0.17% among 220,000; inhibition, % at 5.6 µM; Eukaryotic translation initiation factor 2-alpha kinase 3 (Homo sapiens), Q9NZJ5; CHO PERK-DD fusion, SEAP luminescence translation reporter;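 active = inhibition above the mean inhibition of all tested compounds plus 3 SD, set separately per screening campaign, cut at about 2.9% in these data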;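 also: PERK kinase domain activated by AP20187 dimerizer at 100 nM; 0% = DMSO with dimerizer and 100% = rapamycin at 8.4 µM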
# ROMK retest = ROMK channel modulator hit retest, confirmation, cell-based, thallium flux, duplicate, resupplied hits | fluorescence ratio; active compounds read low | shares compounds with ROMK primary | AID 1917, 2009 | hit rate 54% among 3,000 | normalized thallium flux (F/F0 slope) at 10 µM;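 active = Flux at 10 µM at least 3 SD below or above vehicle control mean in one or both replicates; inconclusive = no clear call, values can overlap the other calls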
# Starred values were filed as active, the others as inactive; ? = inconclusive; / = no result given. In the library only some 3.3% were active in any assay of this set; here they are far more common.
SMILES,WT yeast gro inh,ROMK primary,Arbovirus inh,PERK inhibitor,ROMK retest
N#Cc1c(N)n(CCOC(=O)c2cccc(Br)c2)c2nc3ccccc3nc12,10,-1.4,11,-1,0.089
CCOC(=O)Cn1c(N2CCOCC2)nc2c1c(=O)[nH]c(=O)n2C,0,/,11,1,/
COc1ccc(-n2cc(CN3CCCC3)c(-c3cccc(F)c3)n2)cc1,25,/,1,1,/
CC(C)CCNC(=O)CCCC1=NS(=O)(=O)c2ccccc2N1,6,0.073,1,0,/
O=C(/C=C/c1ccco1)Nc1ccccn1,8,1.8*,-13,1,0.085
CCN(CC)Cc1cc2[nH]c3c4ccc(Cl)cc4ncc3c2cc1OC,/,/,/,1,/
Cc1nc2nc(C)n(-c3ccccc3)c2s1,3,-0.097,-5,0,/
N=c1oc2ccc3ccccc3c2cc1-c1nc(-c2ccccc2)cs1,35,/,10,1,0.048*
COc1ccc(N2C(=O)CCC(C(=O)Nc3cccc(C)n3)C2c2ccc(OC)c(OC)c2)cc1 (stereo not drawn),7,0.091,-2,1,/
O=C(Nc1ccc(F)cc1)c1nn(-c2ccccc2)c(=O)cc1Cl,14,-3.3*,-31,0,0.066*
Cc1ccccc1N1C(=O)C(Oc2ccc(Cl)cc2)C1CNCCCOC(C)C (stereo not drawn),33,-3.2*,11,0,0.059*
COc1cc(CNc2ccc(C)c(C)c2)cc(OC)c1OC,3,3.4*,-18,0,0.093
CC(=O)c1c(C)[nH]c(C(=O)Nc2nc(C)cs2)c1C,-2,2.8*,-13,0,0.086
CN1CCN(c2nc(-c3cccnc3)nc3scc(-c4ccccc4)c23)CC1,15,-0.0091,-26,0,/
Cc1cc(C)n(-c2nc3nonc3nc2Nc2cccc(C)c2C)n1,-12,-3.9*,16,2,0.053*
S=c1[nH]nc(Cc2ccc(Cl)cc2)o1,/,/,/,1,/
COc1ccccc1N1CCN(CCNC(=O)Nc2cccc(C)c2C)CC1,6,-2.8*,-33,-2,0.059*
O=C(Nc1cccc(N=Cc2cc(Cl)cc(Br)c2O)c1)c1ccco1,-3,4.1*,-6,0,0.11*
CC(C)Cc1nc(N2CCN(C(=O)c3ccco3)CC2)c(C#N)c2c1CCC2,-3,-2.9,-10,-2,0.067*
Cc1ccc(C2(CCNC(C)c3cccs3)CCOC(C(C)C)C2)cc1 (stereo not drawn),26,-0.083,-33,0,/
C#CCOCCOCCOCCNc1nc(N2CCN(C(=O)[C@H](Cc3cc4ccccc4[nH]3)n3cc([C@@H](N)Cc4ccc(O)cc4)nn3)CC2)nc(N2CCN(C(=O)[C@H](Cc3cc4ccccc4[nH]3)n3cc([C@@H](N)CC(C)C)nn3)CC2)n1,/,/,/,/,0.045*
Cc1ccc(/C(=N\O)c2oc3c(C)c4oc(=O)cc(C)c4cc3c2C)cc1,70*,2.9*,-25,-1,0.11*
O=C(CN1CCN(C(c2ccccc2)c2ccccc2)CC1)N1CCN(c2ccccc2)CC1,/,-3.7*,/,-1,0.063*
CCOC(=O)CCCSc1nnc(CCCCCN2C(=O)c3cccc4cccc(c34)C2=O)o1,14,-0.6,2,1,/
COc1ccc(Oc2ccccc2C=O)cc1,0,/,-3,1,?
SMILES,WT yeast gro inh,ROMK primary,Arbovirus inh,PERK inhibitor,ROMK retest
CC(C(=O)NC1CCCc2ccccc21)N1CCN(Cc2ccc3c(c2)OCO3)CC1 (stereo not drawn),5,-3*,5,-1,0.058*
O=C(NC1CCCC1)C(=O)N(Cc1cccnc1)C(C(=O)NCC1CCCO1)c1ccco1 (stereo not drawn),-5,-0.56,6,1,/
Cc1cc2c(cc1C)N(C(=O)CSc1nncn1C)C(C)(C)c1ssc(=S)c1-2,3,-3.5*,-6,-2,0.064*
O=C(NC1CC1)c1cc2c(s1)-c1ccccc1OC2,10,/,13,-1,/
N[C@@H](Cc1ccc(O)cc1)c1nnc([C@H](CO)NC(=O)C2CCNCC2)o1,-4,/,5,1,/
O=C(N/N=C/c1ccc2c(c1)OCO2)C(=O)Nc1ccc2ccccc2c1,3,-0.015,-6,0,/
CN(CCCC(=O)Nc1ccncc1)S(=O)(=O)c1ccc(Cl)cc1,12,-3.4*,5,-1,0.065*
Cc1ccc(C)c(N(CC(N)=O)S(C)(=O)=O)c1,16,/,4,0,/
CC(=O)c1ccc(N/N=C(/C(N)=O)C2=NC(C)(C)Cc3ccccc32)cc1,2,-5.4*,-17,-1,0.049*
OCCCc1nc2ccccc2n1CCOc1ccccc1,8,-2.9*,5,-1,0.067*
COc1cccc(-c2nnc(SCC(=O)Nc3cc(C)ccc3OC)n2N)c1,17,/,-2,0,?
CCOC(=O)C1=C(C)N=c2s/c(=C/c3ccccc3)c(=O)n2C1c1ccc(OC)c(OC)c1 (stereo not drawn),-3,/,-7,0,/
CCC(C)c1ccc(NC(=O)COC(=O)c2nc3nccc(C)n3n2)cc1 (stereo not drawn),1,0.55,-2,0,/
COc1ccc2cc3cc(C(=O)NCCN4CCc5ccccc5C4)oc3nc2c1,-5,/,-12,-1,/
Cc1nn(-c2ccccc2)c(Cl)c1/C=C(\C#N)C(=O)NC(C)C,11,/,-2,0,0.038*
CC(C)(C)c1ccc(N2C(=N)SCC2=O)cc1,/,-9.3*,/,2,0.041*
Cc1cccn2c(CNCC3(c4ccccc4)CCCC3)c(C(=O)N3CCOCC3)nc12,0,-2.2,25,0,/
CC(CCc1ccccc1)NC(=O)/C=C/c1ccc(F)cc1 (stereo not drawn),19,2.1*,12,2,0.075
Cc1ccc(CNS(=O)(=O)c2ccc3oc(C(=O)O)c(C)c3c2)cc1,4,/,7,2,/
CC(C)c1ccc(/C=N/NC(=O)CC(=O)NC2CCCCC2)cc1,-9,-9.2*,-4,1,0.072
CCOc1ccc(C2CC(c3c(O)c4ccccc4oc3=O)=NN2c2ccccc2)cc1OC (stereo not drawn),-6,-6.6*,0,2,0.028*
C=CCNCCCCOc1ccccc1-c1ccccc1,11,-3*,-16,0,0.062*
COCC(=O)N1CCN(c2cccc(C(F)(F)F)c2)CC1,14,/,-4,0,/
O=C(NCc1cccnc1)/C(=C/c1ccc(-c2cccc(C(F)(F)F)c2)o1)NC(=O)c1ccccc1,-13,-5.1*,-25,-1,0.054*
Cc1ccc(/C=N/Nc2nc(N3CCCCC3)nc(N3CCCCC3)n2)o1,20,-1.7,3,0,/
SMILES,WT yeast gro inh,ROMK primary,Arbovirus inh,PERK inhibitor,ROMK retest
Cc1ccc(-c2nn(-c3ccccc3)cc2CSC(=N)N)cc1,81*,/,-32,-1,0.052*
Cc1ccc2c(c1)nnn2C1CCN(CC(=O)Nc2ccccc2N2CCOCC2)CC1,22,-4.2*,-23,-2,0.055*
Brc1ccc(-c2nnc3ccc(Nc4ccccc4)nn23)cc1,-6,1.6,9,1,/
COc1ccc(C2=NOC(C(=O)NCc3ccco3)C2)cc1 (stereo not drawn),1,3.9*,-14,1,?
COCCNC(=O)CCc1nnc(C2(c3ccc(Cl)cc3)CCC2)o1,4,-0.024,7,1,/
O=C(O)c1ccc(-n2cc(-c3cc4ccccc4oc3=O)[nH]c2=S)cc1,-8,1.7,3,1,/
